# Laboratory results from PubChem BioAssay (NCI).
# The panel holds about 79,000 compounds, 15% with a hit somewhere; the sample as a whole holds those more often. A number with no mark means an inactive call. The source made the active and inactive calls. Cut-off read from the data, not from the text of the source: active = growth inhibition above about 70%; inactive = the rest.
# Key:
# [1] = NCI Yeast Anticancer Drug Screen. Data for the sgs1 strain (AID 173);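 note: 0% = growth of vehicle-only control cultures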; conditions: S. cerevisiae sgs1 mutant, stronger effect = higher value
# Method in brief: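 Strain with an altered DNA repair or cell cycle pathway exposed to compound. Growth then measured. Value = inhibition versus vehicle control.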
# [2] = NCI Yeast Anticancer Drug Screen. Data for the mlh1 rad18 strain (AID 175); conditions: S. cerevisiae mlh1 rad18 strain growth inhibition, stronger effect = higher value
# Method in brief: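 A repair-deficient yeast strain is exposed to test compound, and growth is scored relative to vehicle-treated controls.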
# [3] = NCI Yeast Anticancer Drug Screen. Data for the wt1 strain (AID 149);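 note: 0% = growth of vehicle-treated wt1 cultures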; conditions: S. cerevisiae wt1 strain (SPY 50644) growth inhibition, stronger effect = higher value
# Method in brief: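 Using yeast strain wt1, compound-induced growth inhibition was determined against vehicle-treated cultures.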
# [4] = NCI Yeast Anticancer Drug Screen. Data for the rad50EPP+ strain (AID 151);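 note: 0% = growth of vehicle-treated control cultures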; conditions: S. cerevisiae rad50 mutant strain, stronger effect = higher value
# Method in brief: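 Measured: growth inhibition of rad50EPP+ yeast. Reference: vehicle-treated controls. Screen uses strains with defined genetic alterations in DNA damage repair or cell cycle control.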
# [5] = NCI Yeast Anticancer Drug Screen. Data for the mgt1 strain (AID 153); conditions: S. cerevisiae mgt1 mutant growth inhibition, stronger effect = higher value
# Method in brief: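 Compounds were applied to mgt1 mutant yeast, and growth was then compared against vehicle-treated control cultures to give percent inhibition.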
# [6] = NCI Yeast Anticancer Drug Screen. Data for the mec2-1 strain (AID 157); conditions: S. cerevisiae mec2-1 strain, stronger effect = higher value
# Method in brief: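 Compounds were applied to mec2-1 yeast cells. Their growth was then compared with that of vehicle-treated cultures to give growth inhibition.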
# [7] = NCI Yeast Anticancer Drug Screen. Data for the rad14 strain (AID 159);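 note: 0% = growth of vehicle-treated control cultures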; conditions: S. cerevisiae rad14 strain growth inhibition, stronger effect = higher value
# Method in brief: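 Screen for anticancer potential: a yeast strain altered in DNA damage repair is grown with compound, and reduced growth is quantified against vehicle controls.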
# [8] = NCI Yeast Anticancer Drug Screen. Data for the sgs1 mgt1 strain (AID 161);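 note: 0% = growth of cultures given vehicle only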; conditions: S. cerevisiae sgs1 mgt1 strain, stronger effect = higher value
# Method in brief: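 Percent growth inhibition was derived by comparing compound-exposed mutant yeast with vehicle-exposed cultures. The strain carries alterations in DNA damage repair.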
# [9] = NCI Yeast Anticancer Drug Screen. Data for the CLN2oe strain (AID 163);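 note: 0% = growth of vehicle-only control cultures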; conditions: S. cerevisiae CLN2oe strain, stronger effect = higher value
# Method in brief: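 Cells of an engineered yeast line with disturbed cell-cycle regulation are treated with compound. Inhibition of growth is then calculated relative to the vehicle-treated reference.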
# [10] = NCI Yeast Anticancer Drug Screen. Data for the cln2 rad14 strain (AID 165);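 note: 0% = growth equal to vehicle treated cultures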; conditions: S. cerevisiae cln2 rad14 strain, stronger effect = higher value
# Method in brief: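 Strain: cln2 rad14 yeast, altered in cell cycle control and DNA damage repair. Read-out: growth inhibition vs vehicle.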
# [11] = NCI Yeast Anticancer Drug Screen. Data for the bub3 strain (AID 167); conditions: S. cerevisiae bub3 mutant strain, stronger effect = higher value
# Method in brief: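 Screening used yeast with an engineered genetic alteration affecting cell cycle control. Compound-exposed cultures were compared with vehicle cultures, and reduced growth was taken as inhibition.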
# [12] = NCI Yeast Anticancer Drug Screen. Data for the wt2 strain (AID 169);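 note: 0% = growth of vehicle-treated yeast cultures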; conditions: S. cerevisiae wt2 strain growth inhibition, stronger effect = higher value
# Method in brief: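 Growth of compound-treated yeast is measured and expressed as inhibition relative to vehicle-only controls.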
# [13] = NCI Yeast Anticancer Drug Screen. Data for the mlh1 strain (AID 171);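 note: 0% = growth of vehicle-treated control cultures of the same strain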; conditions: S. cerevisiae mlh1 strain growth inhibition, stronger effect = higher value
# Method in brief: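 Test agents were incubated with yeast bearing a defined DNA damage repair or cell cycle control alteration; values are growth inhibition normalised to vehicle-treated cultures.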
# [14] = NCI Yeast Anticancer Drug Screen. Data for the rad18 strain (AID 177); conditions: S. cerevisiae rad18 mutant growth inhibition, stronger effect = higher value
# Method in brief: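 DNA-repair-defective yeast; compound treatment; growth inhibition scored against vehicle.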
# [15] = NCI Yeast Anticancer Drug Screen. Data for the rad50 strain (AID 155);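 note: 0% = growth of vehicle-only cultures of the same strain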; conditions: S. cerevisiae rad50 strain growth inhibition, stronger effect = higher value
# Method in brief: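 Relative growth inhibition (compound vs vehicle) was measured in yeast with a defined repair-gene alteration.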
# [16] = at 5.0 µM (retest, dose inferred, filed as 0.5)
# [17] = at 50.0 µM (retest, dose inferred, filed as 5.0)
compound,measurement,setting,value
O=Cc1ccccc1B(O)O,growth inhibition,[1]; at 33.0 µM,99% (active)
same,growth inhibition,[1]; at 100.0 µM,99% (active)
same,growth inhibition,[2]; [16],-48%
same,growth inhibition,[2]; [17],94% (active)
same,growth inhibition,[2]; at 50.0 µM,99.5% (active)
O=C(CCC(=O)c1ccc(O)cc1)Oc1ccc(O)cc1,growth inhibition,[3]; at 1.2 µM,-2%
same,growth inhibition,[3]; at 3.7 µM,2%
same,growth inhibition,[3]; at 11.0 µM,-2%
same,growth inhibition,[3]; at 33.0 µM,-2%
same,growth inhibition,[3]; at 100.0 µM,1%
same,growth inhibition,[4]; at 1.2 µM,5%
same,growth inhibition,[4]; at 3.7 µM,9%
same,growth inhibition,[4]; at 11.0 µM,15%
same,growth inhibition,[4]; at 33.0 µM,17%
same,growth inhibition,[4]; at 100.0 µM,24%
same,growth inhibition,[5]; at 1.2 µM,1%
same,growth inhibition,[5]; at 3.7 µM,-1%
same,growth inhibition,[5]; at 11.0 µM,2%
same,growth inhibition,[5]; at 33.0 µM,2%
same,growth inhibition,[5]; at 100.0 µM,3%
same,growth inhibition,[6]; at 1.2 µM,-1%
same,growth inhibition,[6]; at 3.7 µM,3%
same,growth inhibition,[6]; [16],-2%
same,growth inhibition,[6]; at 11.0 µM,3%
same,growth inhibition,[6]; at 33.0 µM,7%
same,growth inhibition,[6]; [17],-11%
same,growth inhibition,[6]; at 50.0 µM,-22.5%
same,growth inhibition,[6]; at 100.0 µM,5%
same,growth inhibition,[7]; at 1.2 µM,-1%
same,growth inhibition,[7]; at 3.7 µM,-1%
same,growth inhibition,[7]; at 11.0 µM,-1%
same,growth inhibition,[7]; at 33.0 µM,1%
same,growth inhibition,[7]; at 100.0 µM,5%
same,growth inhibition,[8]; [16],-8%
same,growth inhibition,[8]; [17],10%
same,growth inhibition,[8]; at 50.0 µM,2.2%
same,growth inhibition,[9]; at 1.2 µM,3%
same,growth inhibition,[9]; at 3.7 µM,-11%
same,growth inhibition,[9]; at 11.0 µM,5%
same,growth inhibition,[9]; at 33.0 µM,3%
same,growth inhibition,[9]; at 100.0 µM,6%
same,growth inhibition,[10]; [16],-9%
same,growth inhibition,[10]; [17],40%
same,growth inhibition,[10]; at 50.0 µM,8.3%
same,growth inhibition,[11]; at 1.2 µM,12%
same,growth inhibition,[11]; at 3.7 µM,21%
same,growth inhibition,[11]; [16],18%
same,growth inhibition,[11]; at 11.0 µM,33%
same,growth inhibition,[11]; at 33.0 µM,40%
same,growth inhibition,[11]; [17],67%
same,growth inhibition,[11]; at 50.0 µM,29.1%
same,growth inhibition,[11]; at 100.0 µM,47%
same,growth inhibition,[12]; at 1.2 µM,-1%
same,growth inhibition,[12]; at 3.7 µM,-1%
same,growth inhibition,[12]; at 11.0 µM,-2%
same,growth inhibition,[12]; at 33.0 µM,1%
same,growth inhibition,[12]; at 100.0 µM,-1%
same,growth inhibition,[13]; at 1.2 µM,3%
same,growth inhibition,[13]; at 3.7 µM,0%
same,growth inhibition,[13]; at 11.0 µM,2%
same,growth inhibition,[13]; at 33.0 µM,1%
same,growth inhibition,[13]; at 100.0 µM,4%
same,growth inhibition,[1]; at 1.2 µM,1%
same,growth inhibition,[1]; at 3.7 µM,1%
same,growth inhibition,[1]; at 11.0 µM,1%
same,growth inhibition,[1]; at 33.0 µM,4%
same,growth inhibition,[1]; at 100.0 µM,6%
same,growth inhibition,[2]; [16],-18%
same,growth inhibition,[2]; [17],25%
same,growth inhibition,[2]; at 50.0 µM,1.35%
same,growth inhibition,[14]; at 1.2 µM,1%
same,growth inhibition,[14]; at 3.7 µM,-3%
same,growth inhibition,[14]; at 11.0 µM,-4%
same,growth inhibition,[14]; at 33.0 µM,-4%
same,growth inhibition,[14]; at 100.0 µM,-4%
CC(=O)c1ccc(NCN2C(=O)c3ccccc3C2=O)cc1,growth inhibition,[3]; at 1.2 µM,-51%
same,growth inhibition,[3]; at 3.7 µM,-41%
same,growth inhibition,[3]; at 11.0 µM,-36%
same,growth inhibition,[3]; at 33.0 µM,66%
same,growth inhibition,[3]; at 100.0 µM,89% (active)
same,growth inhibition,[4]; at 1.2 µM,-17%
same,growth inhibition,[4]; at 3.7 µM,-32%
same,growth inhibition,[4]; at 11.0 µM,6%
same,growth inhibition,[4]; at 33.0 µM,70% (active)
same,growth inhibition,[4]; at 100.0 µM,90% (active)
same,growth inhibition,[15]; at 1.2 µM,-20%
same,growth inhibition,[15]; at 3.7 µM,-12%
same,growth inhibition,[15]; [16],42%
same,growth inhibition,[15]; at 11.0 µM,55%
same,growth inhibition,[15]; at 33.0 µM,85% (active)
same,growth inhibition,[15]; [17],99% (active)
same,growth inhibition,[15]; at 50.0 µM,82.7% (active)
same,growth inhibition,[15]; at 100.0 µM,89% (active)
same,growth inhibition,[6]; at 1.2 µM,-8%
same,growth inhibition,[6]; at 3.7 µM,-30%
same,growth inhibition,[6]; [16],51%
same,growth inhibition,[6]; at 11.0 µM,16%
same,growth inhibition,[6]; at 33.0 µM,81% (active)
same,growth inhibition,[6]; [17],99% (active)
same,growth inhibition,[6]; at 50.0 µM,84.5% (active)
same,growth inhibition,[6]; at 100.0 µM,91% (active)
same,growth inhibition,[7]; at 1.2 µM,-50%
same,growth inhibition,[7]; at 3.7 µM,-39%
same,growth inhibition,[7]; at 11.0 µM,-19%
same,growth inhibition,[7]; at 33.0 µM,66%
same,growth inhibition,[7]; at 100.0 µM,93% (active)
same,growth inhibition,[8]; [16],7%
same,growth inhibition,[8]; [17],25%
same,growth inhibition,[9]; at 1.2 µM,-19%
same,growth inhibition,[9]; at 3.7 µM,-32%
same,growth inhibition,[9]; at 11.0 µM,-31%
same,growth inhibition,[9]; at 33.0 µM,53%
same,growth inhibition,[9]; at 100.0 µM,82% (active)
same,growth inhibition,[10]; [16],48%
same,growth inhibition,[10]; [17],35%
same,growth inhibition,[11]; at 1.2 µM,-15%
same,growth inhibition,[11]; at 3.7 µM,-2%
same,growth inhibition,[11]; [16],34%
same,growth inhibition,[11]; at 11.0 µM,22%
same,growth inhibition,[11]; at 33.0 µM,79% (active)
same,growth inhibition,[11]; [17],42%
same,growth inhibition,[11]; at 100.0 µM,91% (active)
same,growth inhibition,[12]; at 1.2 µM,-49%
same,growth inhibition,[12]; at 3.7 µM,-36%
same,growth inhibition,[12]; at 11.0 µM,-15%
same,growth inhibition,[12]; at 33.0 µM,64%
same,growth inhibition,[12]; at 100.0 µM,89% (active)
same,growth inhibition,[13]; at 1.2 µM,-44%
same,growth inhibition,[13]; at 3.7 µM,-48%
same,growth inhibition,[13]; at 11.0 µM,6%
same,growth inhibition,[13]; at 33.0 µM,68%
same,growth inhibition,[13]; at 100.0 µM,83% (active)
same,growth inhibition,[1]; at 1.2 µM,-25%
same,growth inhibition,[1]; at 3.7 µM,-28%
same,growth inhibition,[1]; at 11.0 µM,-13%
same,growth inhibition,[1]; at 33.0 µM,73% (active)
same,growth inhibition,[1]; at 100.0 µM,86% (active)
same,growth inhibition,[2]; [16],36%
same,growth inhibition,[2]; [17],99% (active)
same,growth inhibition,[2]; at 50.0 µM,85.8% (active)
same,growth inhibition,[14]; at 1.2 µM,-36%
same,growth inhibition,[14]; at 3.7 µM,-21%
same,growth inhibition,[14]; at 11.0 µM,47%
same,growth inhibition,[14]; at 33.0 µM,90% (active)
same,growth inhibition,[14]; at 100.0 µM,92% (active)
